According to the supplement of paper PMC7724964:

T1: GIGYF1 448-540 GYF (domain begin residue: 448, domain end residue: 540), O75420
T1 chain: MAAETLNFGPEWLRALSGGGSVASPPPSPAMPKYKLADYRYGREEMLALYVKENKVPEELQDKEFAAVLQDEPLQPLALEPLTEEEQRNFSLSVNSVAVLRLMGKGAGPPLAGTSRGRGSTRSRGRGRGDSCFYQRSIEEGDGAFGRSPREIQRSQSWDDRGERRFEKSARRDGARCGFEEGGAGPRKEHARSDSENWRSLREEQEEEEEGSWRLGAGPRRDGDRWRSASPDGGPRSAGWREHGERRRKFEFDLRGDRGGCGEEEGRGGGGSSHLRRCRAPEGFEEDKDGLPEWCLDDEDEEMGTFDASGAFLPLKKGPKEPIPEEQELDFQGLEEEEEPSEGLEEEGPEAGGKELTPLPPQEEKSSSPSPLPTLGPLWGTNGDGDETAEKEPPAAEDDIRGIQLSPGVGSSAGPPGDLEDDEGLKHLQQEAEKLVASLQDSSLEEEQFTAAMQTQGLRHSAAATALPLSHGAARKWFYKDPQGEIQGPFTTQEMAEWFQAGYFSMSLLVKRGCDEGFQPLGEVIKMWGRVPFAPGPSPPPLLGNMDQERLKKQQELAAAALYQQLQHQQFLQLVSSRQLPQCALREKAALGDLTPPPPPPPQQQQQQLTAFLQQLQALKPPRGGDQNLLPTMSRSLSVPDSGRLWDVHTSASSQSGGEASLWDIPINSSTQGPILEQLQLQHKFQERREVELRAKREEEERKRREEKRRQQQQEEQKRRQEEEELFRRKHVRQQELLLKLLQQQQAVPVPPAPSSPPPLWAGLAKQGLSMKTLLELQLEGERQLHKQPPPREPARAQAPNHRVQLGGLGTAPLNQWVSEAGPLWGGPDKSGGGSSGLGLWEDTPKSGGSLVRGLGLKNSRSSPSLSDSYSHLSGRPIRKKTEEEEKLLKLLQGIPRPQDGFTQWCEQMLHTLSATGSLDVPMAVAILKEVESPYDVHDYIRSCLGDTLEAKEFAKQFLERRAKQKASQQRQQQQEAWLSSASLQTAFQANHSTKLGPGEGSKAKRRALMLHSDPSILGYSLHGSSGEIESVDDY

T2: GGA1 1-157 VHS (domain begin residue: 1, domain end residue: 157), Q9UJY5
T2 chain: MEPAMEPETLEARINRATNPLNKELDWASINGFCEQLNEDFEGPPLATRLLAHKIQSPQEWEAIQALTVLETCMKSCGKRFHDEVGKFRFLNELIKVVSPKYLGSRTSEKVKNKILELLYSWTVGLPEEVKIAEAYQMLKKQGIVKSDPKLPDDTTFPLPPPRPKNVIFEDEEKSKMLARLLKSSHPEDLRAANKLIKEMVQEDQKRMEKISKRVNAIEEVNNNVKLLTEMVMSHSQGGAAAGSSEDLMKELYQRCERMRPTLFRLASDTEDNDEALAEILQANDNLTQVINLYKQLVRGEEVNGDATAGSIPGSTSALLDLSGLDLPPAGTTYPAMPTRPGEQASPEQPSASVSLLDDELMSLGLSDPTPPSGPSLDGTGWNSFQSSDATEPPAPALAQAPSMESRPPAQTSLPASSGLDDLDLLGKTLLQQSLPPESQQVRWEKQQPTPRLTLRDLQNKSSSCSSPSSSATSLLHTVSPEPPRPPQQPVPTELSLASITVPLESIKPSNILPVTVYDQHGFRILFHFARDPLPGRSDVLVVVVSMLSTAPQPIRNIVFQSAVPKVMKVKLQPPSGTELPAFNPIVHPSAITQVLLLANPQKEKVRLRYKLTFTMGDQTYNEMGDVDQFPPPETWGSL

T3: GIGYF2 507-602 GYF (domain begin residue: 507, domain end residue: 602), Q6Y7W6
T3 chain: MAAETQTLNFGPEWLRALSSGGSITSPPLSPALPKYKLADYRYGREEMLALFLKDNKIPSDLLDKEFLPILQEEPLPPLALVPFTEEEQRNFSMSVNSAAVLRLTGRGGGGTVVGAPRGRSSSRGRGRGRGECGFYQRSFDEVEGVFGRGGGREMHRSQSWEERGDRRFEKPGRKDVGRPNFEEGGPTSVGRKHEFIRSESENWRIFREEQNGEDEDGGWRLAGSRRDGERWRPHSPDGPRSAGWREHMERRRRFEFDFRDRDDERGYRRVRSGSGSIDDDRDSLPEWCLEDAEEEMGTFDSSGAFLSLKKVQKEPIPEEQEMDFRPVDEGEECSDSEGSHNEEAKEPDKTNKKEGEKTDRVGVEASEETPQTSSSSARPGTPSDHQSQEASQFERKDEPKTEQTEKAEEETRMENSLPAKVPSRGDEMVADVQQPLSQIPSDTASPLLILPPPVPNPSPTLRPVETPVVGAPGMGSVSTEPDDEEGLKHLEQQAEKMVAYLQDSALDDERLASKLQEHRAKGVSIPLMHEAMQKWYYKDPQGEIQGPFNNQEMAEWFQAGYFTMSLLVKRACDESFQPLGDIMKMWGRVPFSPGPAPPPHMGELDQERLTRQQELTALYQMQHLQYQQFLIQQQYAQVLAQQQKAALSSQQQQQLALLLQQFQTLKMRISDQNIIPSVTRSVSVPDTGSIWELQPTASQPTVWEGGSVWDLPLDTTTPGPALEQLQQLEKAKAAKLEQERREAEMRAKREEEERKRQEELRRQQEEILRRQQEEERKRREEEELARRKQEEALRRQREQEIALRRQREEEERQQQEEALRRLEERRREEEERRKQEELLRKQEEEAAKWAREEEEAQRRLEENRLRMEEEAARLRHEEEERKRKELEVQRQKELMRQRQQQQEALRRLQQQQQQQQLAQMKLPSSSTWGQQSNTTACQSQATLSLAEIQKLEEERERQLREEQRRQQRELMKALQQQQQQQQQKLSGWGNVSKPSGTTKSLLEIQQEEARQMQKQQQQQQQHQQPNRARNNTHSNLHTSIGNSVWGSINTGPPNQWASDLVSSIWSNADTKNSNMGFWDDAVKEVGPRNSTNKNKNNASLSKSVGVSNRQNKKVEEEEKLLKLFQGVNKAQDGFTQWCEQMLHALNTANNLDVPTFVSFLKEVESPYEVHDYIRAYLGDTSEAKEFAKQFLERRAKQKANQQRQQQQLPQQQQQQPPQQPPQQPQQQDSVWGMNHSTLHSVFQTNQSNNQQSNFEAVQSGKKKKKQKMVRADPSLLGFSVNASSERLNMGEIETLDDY

T4: FRS3 12-117 IRS (domain begin residue: 12, domain end residue: 117), O43559
T4 chain: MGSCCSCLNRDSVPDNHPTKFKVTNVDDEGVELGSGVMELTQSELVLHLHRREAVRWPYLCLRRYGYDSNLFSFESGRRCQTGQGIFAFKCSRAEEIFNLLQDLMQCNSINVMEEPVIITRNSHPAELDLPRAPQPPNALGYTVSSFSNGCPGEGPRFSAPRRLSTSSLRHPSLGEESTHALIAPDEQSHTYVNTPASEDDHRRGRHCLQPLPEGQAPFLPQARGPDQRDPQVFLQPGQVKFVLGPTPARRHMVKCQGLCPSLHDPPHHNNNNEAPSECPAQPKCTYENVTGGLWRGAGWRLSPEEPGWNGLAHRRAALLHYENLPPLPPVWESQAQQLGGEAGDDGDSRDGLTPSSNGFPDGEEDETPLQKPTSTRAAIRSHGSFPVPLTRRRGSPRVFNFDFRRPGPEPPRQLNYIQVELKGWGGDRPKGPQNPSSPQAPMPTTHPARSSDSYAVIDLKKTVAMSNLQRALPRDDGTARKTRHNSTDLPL

T5: FKBP3 109-224 FKBP_C (domain begin residue: 109, domain end residue: 224), Q00688
T5 chain: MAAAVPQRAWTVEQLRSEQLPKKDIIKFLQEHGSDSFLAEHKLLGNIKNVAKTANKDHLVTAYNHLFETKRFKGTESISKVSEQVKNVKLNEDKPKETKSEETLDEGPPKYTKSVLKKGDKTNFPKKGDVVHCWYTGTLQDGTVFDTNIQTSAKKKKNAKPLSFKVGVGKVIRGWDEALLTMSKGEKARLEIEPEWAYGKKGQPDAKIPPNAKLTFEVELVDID


Target: T1, GIGYF1 448-540 GYF (domain begin …
Test: phage ELISA signal ratio (GST-PRM binding over GST background); higher = stronger binding of peptide-phage to the PRM
Outline: (§1)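 Approximately 48 individual clones from selection rounds 4 and 5 were tested by phage ELISA, and those scoring positive were sequenced. They came from five rounds of selecting an M13 phage library of randomized, cysteine-free, glycine-flanked hexadecapeptides on the gene-8 major coat protein against human peptide recognition domains fused to the C-terminus of glutathione S-transferase (GST) in 96-well plates. Each figure in the table is the ELISA signal on the GST-domain fusion relative to the signal on GST alone.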

Binder	phage ELISA signal ratio
DHWGPPGLTWHVMERA	10.1
GPPGFHQHADVMRYEM	20.9

Target: GGA3 1-153 VHS (domain begin residue: 1, domain end residue: 153)
Test: as above
Outline: as §1

Binder	phage ELISA signal ratio
SDVPPWWYHEPITGPM	17.8
EYLQIPVHHVDGIWSV	10.8
HVEQWWTTESWPNWYT	15.3
VDEWSVMKYPVEQKWV	21.6
QTDDPMWIPHQWFQAG	23.1

Target: T2, GGA1 1-157 VHS (domain begin residue: …
Test: as above
Outline: as §1

Binder	phage ELISA signal ratio
DEILLHLPWAAMHWEG	22.3
PDAMPLWHGHHVVPVY	18.9
QTMTWEARDPSKMLEL	12.5
HDFYIPYMYQDVTMIM	6.03
WDIDMWDLQEWMMIQS	13.9

Target: GGA3 579-723 Alpha_adaptinC2 (domain begin residue: 579, domain end residue: 723)
Test: as above
Outline: as §1

Binder	phage ELISA signal ratio
DWSQWQTAAMEEMITW	18.5
DTWMWGGYVSHTVQPY	23.1
AWGKYQSWEPQEWPAT	13.4
GEQMMWVDWGQWHWYE	26
IENSQPWITEYGAWEV	6.07
DEWGQWQLHESVFLME	27.9
SFTWDSFESYVEPWKY	9.04
ASQWEWDDWLYIHSQT	7.22

Target: T3, GIGYF2 507-602 GYF (domain begin …
Test: as above
Outline: as §1

Binder	phage ELISA signal ratio
QPPPGWVPSTELLEFL	23.1
ARDLPPGFVMSPENAM	11.7
RFPPGMMQQLPQYADS	29.9
EGMGPPGFWVGSDLRG	14.7
AMTPPGFPHNTQMIRA	16.9

Target: T4, FRS3 12-117 IRS (domain begin residue: …
Test: as above
Outline: as §1

Binder	phage ELISA signal ratio
VWQVPEWQTVQLEYMK	17.9
MTWWVAPWNESLDLWE	10.5
VGQGVFLDWKPGRDVN	10.6
SQWMWIVHEPVKNLPK	3.36

Target: T5, FKBP3 109-224 FKBP_C (domain begin …
Test: as above
Outline: as §1

Binder	phage ELISA signal ratio
VGQGVFLDWKPGRDVN	17.5
